This is an account of results in PubChem BioAssay (NCATS).

The structures appear in SMILES notation. Results filed as inconclusive are left out. The source made the active and inactive calls. The call rests on the fitted dose curve; in most records, active means well fitted curve in the direction sought with a large enough effect; inconclusive means small, poorly fitted or top-dose-only effect, or another doubt; inactive means no such curve, though single readings can be large; an effect the other way counts as inactive or inconclusive. Positions of bridges follow the written chain, without caps; N, C: chain ends. Non-standard residues stand in square brackets, D forms with d. Residues, ends and D or L forms follow the SMILES beside them. ξ: configuration not given here. *: point of attachment. Octanoyl(6-Me) = CCC(C)CCCCC(=O)*; ξThr(3R) = C[C@@H](O)C(N)C(=O)O; dDab = NCC[C@@H](N)C(=O)O; Dab = NCC[C@H](N)C(=O)O

Assay [1] in a line: qHTS of pediatric cancer cell lines to identify multiple opportunities for drug repurposing: Primary screen for A673 cells (AID 1347092). Further: nearly all actives have a fitted effect of over 45% in size. Further: potency means the concentration at half of the fitted maximal effect. The essentials:
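A673 cells (500-1,000 cells/well) were treated 48 hours at 37 degrees C with compounds at 11-point (0.78 nM to 46 µM) or 8-point (0.59 nM to 46 µM) dilutions. Viability read by CellTiter-Glo luminescence; concentration-response curves fitted.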

Assay [2] is described as follows: qHTS of pediatric cancer cell lines to identify multiple opportunities for drug repurposing: Primary screen for BT-37 cells (AID 1347094). Further: potency means the concentration at half of the fitted maximal effect. The gist of the method: (§1)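 Following a 5-hour attachment period, cells at 500-1,000/well received compounds and were cultured for 48 hours. CellTiter-Glo was added and luminescence read to estimate viable, metabolically active cells.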
(In general: In qHTS, concentration-response curves come from the screen itself.)

Assay [3] in a line: qHTS of pediatric cancer cell lines to identify multiple opportunities for drug repurposing: Primary screen for NB-EBc1 cells (AID 1347095). Further: potency means the concentration at half of the fitted maximal effect. The essentials:
as §1

A short description of assay [4]: qHTS of pediatric cancer cell lines to identify multiple opportunities for drug repurposing: Primary screen for U-2 OS cells (AID 1347096). Further: nearly all actives have a fitted effect of over 50% in size. Further: potency means the concentration at half of the fitted maximal effect. The essentials: (§2)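 Cells (500-1,000/well) in growth media were settled 5 h at 37 degrees C, then given compounds for 48 h. Viability was read as CellTiter-Glo luminescence. Primary runs used MIPE at 11 points (0.78 nM-46 µM) and NPC at 8 points (0.59 nM-46 µM); follow-ups used 11 points.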

Assay [5] can be described thus: qHTS of pediatric cancer cell lines to identify multiple opportunities for drug repurposing: Primary screen for SK-N-SH cells (AID 1347098). Further: nearly all actives have a fitted effect of over 65% in size. Further: potency means the concentration at half of the fitted maximal effect. The gist of the method: (§3)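 Cells (500-1,000/well) rested 5 h, then received compounds for 48 h; metabolically active cells were measured by CellTiter-Glo luminescence. Final concentrations spanned up to 46 µM (MIPE, 11-point) or 0.59 nM-46 µM (NPC, 8-point) in primary screens, 11-point in follow-ups.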

Assay [6] can be described thus: qHTS of pediatric cancer cell lines to identify multiple opportunities for drug repurposing: Primary screen for NB1643 cells (AID 1347099). Further: nearly all actives have a fitted effect of over 50% in size. Further: potency means the concentration at half of the fitted maximal effect. The gist of the method:
as §1

A short description of assay [7]: qHTS of pediatric cancer cell lines to identify multiple opportunities for drug repurposing: Primary screen for LAN-5 cells (AID 1347100). Further: potency means the concentration at half of the fitted maximal effect. The essentials: as §2
The nature of assay [8]: qHTS of pediatric cancer cell lines to identify multiple opportunities for drug repurposing: Primary screen for BT-12 cells (AID 1347101). Further: nearly all actives have a fitted effect of over 25% in size. Further: potency means the concentration at half of the fitted maximal effect. The essentials:
as §3

The nature of assay [9]: qHTS of pediatric cancer cell lines to identify multiple opportunities for drug repurposing: Primary screen for Rh18 cells (AID 1347102). Further: nearly all actives have a fitted effect of over 65% in size. Further: potency means the concentration at half of the fitted maximal effect. The essentials: as §2
Assay [10] in a line: qHTS of pediatric cancer cell lines to identify multiple opportunities for drug repurposing: Primary screen for OHS-50 cells (AID 1347103). Further: nearly all actives have a fitted effect of over 40% in size. Further: potency means the concentration at half of the fitted maximal effect. The essentials:
as §3

The nature of assay [11]: qHTS of pediatric cancer cell lines to identify multiple opportunities for drug repurposing: Primary screen for RD cells (AID 1347104). Further: nearly all actives have a fitted effect of over 55% in size. Further: potency means the concentration at half of the fitted maximal effect. The gist of the method:
as §1

The nature of assay [12]: qHTS of pediatric cancer cell lines to identify multiple opportunities for drug repurposing: Primary screen for MG 63 (6-TG R) cells (AID 1347105). Further: nearly all actives have a fitted effect of over 50% in size. Further: potency means the concentration at half of the fitted maximal effect. The essentials: as §1
Assay [13] can be described thus: qHTS of pediatric cancer cell lines to identify multiple opportunities for drug repurposing: Primary screen for control Hh wild type fibroblast cells (AID 1347106).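 Further: series mostly up to about 46 µM; a drop in luminescence marks cytotoxicity and a rise apparent proliferation; nearly all actives have a fitted effect of over 55% in size.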 The gist of the method:
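Viability after 48 h compound treatment at 37C, 500-1,000 cells/well, read as ATP luminescence with CellTiter-Glo. Primary screens used 11-point (MIPE, 0.78 nM-46 µM) or 8-point (NPC, 0.59 nM-46 µM) final concentrations; follow-up screens used 11-point dilutions.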

Assay [14] can be described thus: qHTS of pediatric cancer cell lines to identify multiple opportunities for drug repurposing: Primary screen for Rh30 cells (AID 1347107). Further: nearly all actives have a fitted effect of over 75% in size. Further: potency means the concentration at half of the fitted maximal effect. The gist of the method:
as §2

Assay [15] can be described thus: qHTS of pediatric cancer cell lines to identify multiple opportunities for drug repurposing: Primary screen for Saos-2 cells (AID 1347097). Further: nearly all actives have a fitted effect of over 40% in size. Further: potency means the concentration at half of the fitted maximal effect. The essentials: as §1
Assay [16] in a line: qHTS of pediatric cancer cell lines to identify multiple opportunities for drug repurposing: Primary screen for Rh41 cells (AID 1347108). Further: nearly all actives have a fitted effect of over 70% in size. Further: potency means the concentration at half of the fitted maximal effect. The gist of the method:
as §1

Assay [17] is described as follows: qHTS of pediatric cancer cell lines to identify multiple opportunities for drug repurposing: Confirmatory screen for NB1643 cells (AID 1347109). Further: potency means the concentration at half of the fitted maximal effect; nearly all actives have a fitted effect of over 45% in size. The gist of the method:
as §2

A short description of assay [18]: qHTS of pediatric cancer cell lines to identify multiple opportunities for drug repurposing: Confirmatory screen for A673 cells (AID 1347110).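 Further: potency means the concentration at half of the fitted maximal effect; cells exposed to compound for 48 h before the viability read; nearly all actives have a fitted effect of over 65% in size.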 The gist of the method:
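A673 cells at 500-1,000 cells/well were dosed 5 h after plating, in dilution series up to 46 uM final; primary runs used 8 or 11 points and confirmatory runs used 11 points. Viability was read by CellTiter-Glo luminescence after 48 h, against DMSO and 2.3 uM bortezomib controls.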

Assay [19] is described as follows: qHTS of pediatric cancer cell lines to identify multiple opportunities for drug repurposing: Confirmatory screen for SK-N-MC cells (AID 1347111).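 Further: potency means the concentration at half of the fitted maximal effect; cells exposed to compound for 48 h before the readout; nearly all actives have a fitted effect of over 70% in size.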 The essentials: (§4)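 Metabolically active cells were quantified by ATP-dependent luminescence (CellTiter-Glo, 15 min at room temperature) following 48 h treatment. Cells had been plated at 500-1,000 per well and settled for 5 h beforehand.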

A short description of assay [20]: qHTS of pediatric cancer cell lines to identify multiple opportunities for drug repurposing: Primary screen for SK-N-MC cells (AID 1347093). Further: potency means the concentration at half of the fitted maximal effect. The gist of the method: as §4

Consider `Cn1cc(-c2ccc3ncc(Cc4ccc5ncccc5c4)n3n2)cn1`, for which the Potency entry in assay [1], in [2], in assay [3], in assay [4], in assay [5] and in assay [6] was “inactive” throughout. For the same molecule, the Potency entry in assay [7], in [8], in assay [9], in [10], in assay [11] and in assay [12] was “inactive” in each case. In addition, the Potency result in [13] and in assay [14] was “inactive” each time.
Consider `COc1ccc(Nc2nccc(NCCO)n2)cc1`, for which the Potency entry in assay [1], in assay [2], in assay [3], in assay [4], in [15] and in assay [5] was “inactive” throughout. In addition, the Potency result in assay [7], in [8], in assay [9], in assay [10], in [11] and in assay [12] was “inactive” each time. Moreover, the Potency entry in assay [13], in [14] and in assay [16] was “inactive” in each case.
`CC[C@@]1([C@@H]2O[C@@H]([C@H]3O[C@@](O)(CO)[C@H](C)C[C@H]3C)C[C@H]2C)CC[C@H]([C@]2(C)CC[C@]3(C[C@H](O)[C@@H](C)[C@@H]([C@@H](C)[C@@H](OC)[C@H](C)C(=O)O)O3)O2)O1`: the Potency in assay [1] was 0.162 µM (active); in assay [2], 0.15 µM (active); in assay [3] it was 0.182 µM (active); in [15], 6.45 µM (active); in assay [5], 10.5 µM (active); in [6], 0.457 µM (active). Moreover, the Potency is 0.129 µM (active) in assay [7]; 0.106 µM (active) in assay [8]; 0.188 µM (active) in assay [10]; 0.362 µM (active) in assay [17]; 1.02 µM (active) in assay [18]; 0.229 µM (active) in assay [19]. Further, the Potency result in assay [9] and in [16] was “inactive” each time.
Turning to `Cc1ccc(-n2[nH]c(C)c(N=Nc3cccc(-c4cccc(C(=O)O)c4)c3O)c2=O)cc1C`, the Potency in [1] was 13.3 µM (active); in assay [20] it was 14.8 µM (active); in assay [3] it was 6.62 µM (active); in [15] it was 13.3 µM (active); in [10], 17.4 µM (active); in [12], 21.1 µM (active). Moreover, in [16], the Potency is 18.7 µM (active). The Potency entry in assay [13] is “inactive”.
On to `CC(C)n1cnc2c(NCCc3ccc(O)cc3)nc(-c3csc4ccccc34)nc21`, for which the Potency in assay [1] is 1.18 µM (active); in assay [20], 3.32 µM (active); in [15], 14.8 µM (active); in [5], 4.29 µM (active); in assay [6], 3.32 µM (active); in assay [11], 11.8 µM (active). For the same molecule, the values for the Potency in assay [12], in assay [14] and in assay [16] were 18.7 µM (active), 18.7 µM (active) and 11.8 µM (active), respectively. Further, the Potency entry in assay [4] and in [13] was “inactive” in each case.
On to `CCN(CC)CCCCNc1ncc2c(n1)N(C)C(=O)N(c1c(Cl)c(OC)cc(OC)c1Cl)C2`, for which the Potency in assay [1] is 18.7 µM (active); in assay [20] it was 13.2 µM (active); in assay [5] it was 6.81 µM (active); in [6], 16.6 µM (active); in [7], 20.9 µM (active); in assay [8], 17.2 µM (active). Moreover, the Potency is 11.8 µM (active) in [9], 19.3 µM (active) in assay [10], 18.7 µM (active) in [11] and 18.7 µM (active) in assay [16]. Also, the Potency entry in assay [4], in assay [15] and in assay [12] was “inactive” throughout.
Take `CC1(C)CC(O)CC(C)(C)N1[O]`: the Potency entry in assay [1], in [20], in [15], in assay [5], in assay [6] and in assay [7] was “inactive” each time. The Potency entry in assay [9], in assay [11], in assay [12], in assay [13], in assay [14] and in assay [16] was “inactive” each time.
Take `CNC(=O)c1ccc(Nc2cc(Nc3ccccc3S(=O)(=O)C(C)C)c3cc[nH]c3n2)nc1`: the Potency was 2.35 µM (active) in [1]; 7.69 µM (active) in assay [2]; 1.48 µM (active) in assay [3]; 18.7 µM (active) in assay [4]; 1.66 µM (active) in assay [15]; 4.82 µM (active) in [5]. Moreover, the Potency in assay [6] is 5.26 µM (active); in assay [7], 0.0935 µM (active); in [9], 9.35 µM (active); in assay [10] it was 0.544 µM (active); in assay [11], 5.9 µM (active); in [12], 5.9 µM (active). Further, the Potency in assay [16] is 5.9 µM (active); in [17] it was 1.47 µM (active); in [18], 1.17 µM (active); in [19], 2.61 µM (active). Besides, the Potency result in assay [13] is “inactive”.
On to `CCC(C)CCCCC(=O)N[C@@H](CCN)C(=O)NC(C(=O)N[C@H](CCN)C(=O)N[C@@H]1CCNC(=O)C([C@@H](C)O)NC(=O)[C@@H](CCN)NC(=O)[C@@H](CCN)NC(=O)[C@@H](CC(C)C)NC(=O)[C@H](Cc2ccccc2)NC(=O)[C@H](CCN)NC1=O)[C@@H](C)O` (stereo partly drawn) ({Octanoyl(6-Me)}-[Dab][ξThr(3R)][dDab][dDab][Dab]F[dL][dDab][dDab][ξThr(3R)]; lactam 4-C), for which the Potency entry in assay [1], in [20], in assay [4], in [15], in assay [5] and in assay [6] was “inactive” each time. In addition, the Potency result in assay [7], in assay [8], in [9], in assay [10], in [11] and in assay [12] was “inactive” each time. The Potency result in assay [13], in assay [14] and in assay [16] was “inactive” throughout.
On to `COc1cc(C(=O)NC2CCN(C)CC2)ccc1Nc1ncc2c(n1)N(C1CCCC1)CCC(=O)N2C(C)C`, for which the Potency in [1] is 2.96 µM (active); in assay [2] it was 2.43 µM (active); in [3], 0.662 µM (active); in assay [5] it was 6.07 µM (active); in assay [6], 3.72 µM (active); in assay [7], 1.18 µM (active). In addition, the Potency in [8] was 21.7 µM (active); in [9], 18.7 µM (active); in assay [10], 3.43 µM (active); in assay [11], 20.9 µM (active); in assay [12] it was 2.96 µM (active); in assay [16], 14.8 µM (active). The Potency entry in assay [4] and in [13] was “inactive” each time.
As to `COc1cccc2c1C(=O)c1c(O)c3c(c(O)c1C2=O)C[C@@](O)(C(=O)CO)C[C@@H]3O[C@H]1C[C@H](N)[C@@H](O)[C@H](C)O1`, the Potency was 0.372 µM (active) in [1]; 0.193 µM (active) in assay [2]; 0.118 µM (active) in assay [3]; 2.35 µM (active) in assay [15]; 0.429 µM (active) in assay [5]; 0.662 µM (active) in [6]. Further, the Potency in assay [7] was 0.118 µM (active); in [8], 0.685 µM (active); in assay [9], 0.469 µM (active); in [10], 0.611 µM (active); in assay [11], 0.935 µM (active); in assay [12] it was 1.48 µM (active). For the same molecule, the Potency in [16] was 0.662 µM (active); in [17], 0.165 µM (active); in assay [18] it was 0.293 µM (active); in [19] it was 0.165 µM (active). For the same molecule, the Potency result in [14] is “inactive”.
